Here are results for seven compounds from the supplement of paper PMC7156485.

Structures are written as SMILES. Where “and” joins values, the source holds several entries; their conditions need not be identical. Equal values may be shown once. A number with no mark means an inactive call.
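Further: TDF is a line of transformed human dermal fibroblasts of mesenchymal origin.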

This assay relates to HCC1569. Put plainly: H1.0 immunofluorescence intensity relative to DMSO (% of DMSO); higher = stronger H1.0 induction, active = 140 or more. The settings on record: concentration: 10 µM; 24 h. The gist of the method:
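After 24 h at 37 °C with compounds at 10 µM, in triplicate, HCC1569 and TDF cells were fixed with 3.7% formaldehyde. Immunostaining used a rabbit anti-H1.0 antibody and an AlexaFluor 647 secondary, with DAPI, and six fields per well were imaged at ×10. H1.0 nuclear intensity or cell number is presented as percent of the plate control, from the median of replicates, with HCC1569 values smoothed for positional effects.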
In the case of `O=C1NC(=O)c2c1c1c3ccccc3n3c1c1c2c2ccccc2n1C1CCC3O1`, the H1.0 immunofluorescence intensity was 126 and 107.

For `Cl.O=C(OC1CCN(CCCl)CC1)C(c1ccccc1)c1ccccc1` [4-Diphenylacetoxy-N-(2-chloroethyl)piperidine hydrochloride], the H1.0 immunofluorescence intensity is 87.6. Under `CN1Cc2c(ccc3c2OCO3)C2C(O)Cc3cc4c(cc3C21)OCO4` (single isomer, unassigned; (+)) [(+)-Chelidonine] stands 148 (active); under `CN1CCC2(CCN3CCc4c(oc5ccccc45)C3C2)N(C)C1=O.Cl` (configuration not stated), 110; under `CC(C)C1(NC(=O)C2C=C3c4cccc5[nH]cc(c45)CC3N(C)C2)OC2(O)C3CCCN3C(=O)C(Cc3ccccc3)N2C1=O` (configuration not stated) [Ergocristine], 90.3. In the case of `CC(CCc1ccccc1)NC(C)C(O)c1ccc(O)cc1.Cl` (configuration not stated) [Buphenine.HCl] it was 115; in that of `OC1CN2CCCC(O)C2C1O` (configuration not stated) [Swainsonine], 95.8.
